Reference: the supplement of paper PMC12632987
The full ranking holds about 1,800 sequences; the median of “median log2 fold change of GCK-ALFA target abundance (FLAG IP / Myc IP barcode read proportion)” is about 0.14, and the lowest 2% start at about -0.84. Many of the other results were omitted from the sample, so the lowest values are more common in it than they were.

T1: TRAF2, Q12933
T1 chain: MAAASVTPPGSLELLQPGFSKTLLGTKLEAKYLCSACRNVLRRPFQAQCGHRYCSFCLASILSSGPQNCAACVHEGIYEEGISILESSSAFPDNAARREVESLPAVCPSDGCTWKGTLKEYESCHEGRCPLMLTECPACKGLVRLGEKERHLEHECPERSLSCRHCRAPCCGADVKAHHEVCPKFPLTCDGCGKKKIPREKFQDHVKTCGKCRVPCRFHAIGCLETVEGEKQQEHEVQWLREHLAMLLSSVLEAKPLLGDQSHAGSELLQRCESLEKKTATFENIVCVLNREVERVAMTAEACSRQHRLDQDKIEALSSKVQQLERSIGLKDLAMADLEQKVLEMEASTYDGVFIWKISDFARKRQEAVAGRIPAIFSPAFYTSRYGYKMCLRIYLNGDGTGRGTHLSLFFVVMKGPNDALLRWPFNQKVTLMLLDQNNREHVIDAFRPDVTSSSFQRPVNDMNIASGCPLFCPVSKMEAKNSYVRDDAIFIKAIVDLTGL

B1: traf2_out_20_38_2040 (protein)
chain: EEEKEEEERLLEIAKKATEVADKTEAWVEEKLAAGVSPEEIIAETKKLITEKLAAIGKEEEAKELIERLDTLAAAGEVRRGVVLVMARAAAIVYQKEQEE
B2: traf2_out_20_3_2223 (protein)
chain: EELKREIEEELRKIEELLEKAKPLLPEEDYKKLKELLEKAREALETDLTDALVYLSELRRLALELAQEARAAGNEELAKLLEEMAERANRAAGLVLKAIE
B3: traf2_out_14_166_1275 (protein)
chain: MSPEEIERIRKIVDELEPLTDAAVARLEAILAANADKLTPEQLARVRALLDLARRNIGSSAINAIREIAAIFAAAGLAEAAAAARALADELEAKLKELNK
B4: traf2_out_18_167_1835 (protein)
chain: EEEKEKKRNELLDEMIDISEHYRAAIEYLELLAKDPKEAEAKKEEYMKKIDKDPELVAKIKEVLALPDEERKKAAKALADEVYDERQKKMQELWDKREAV
B5: traf2_out_20_38_2012 (protein)
chain: SEEEKEKEKEEKLIEHANEAYDRAEAWVAALQAAGKSVAEIAAEAKKRIRELLTAHGLEEEAEELIEDVDRVLDSPDAERLIVQILARAETLVFQKELQK
B6: traf2_out_13_95_1095 (protein)
chain: SAEVAAKINAIADKMLDEVLKILEELLKKMEKAGKLVEEVKEALDLAEKRSINEAIHLLKELAKKYPEFKEEFEEAIKKIEEIKREAGREVAKILKEEEE
B7: traf2_out_15_48_1341 (protein)
chain: SVEELRAVASEIADEIDAAKDAVAAELEALRPSAAPEQRAPLAEAIDAARHGRGQNTVLALLDRLEPLLAPEQAARVAALRDRLRAVVRAASARMAEVLK
B8: traf2_out_18_3_1931 (protein)
chain: SEEERKEVSDKIDEIVDDARARAERELERAREELPEKREEIDRLRAALEAGAAPFGILDALAELYEEAGKEEEAKEIEEYLSEKRKEMQELVDEYEKLIK

Biological target: T1, TRAF2, Q12933
Assay: median log2 fold change of GCK-ALFA target abundance (FLAG IP / Myc IP barcode read proportion) (log2 ratio); each designed protein is fused to an ALFA-tag nanobody in HEK293 cells to bring the named protein to FLAG-tagged glucokinase (GCK); Myc marks an untargeted standard; higher = target protein stabilised (more abundant)
Settings: target protein: 3xFLAG-MCP-GCK-ALFA reporter; HEK293 landing pad (RPLP)
In short: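 The readout is target abundance, the per-binder median log2 ratio of FLAG to Myc barcode read proportions. It came from HEK293 landing-pad cells carrying a recombined ALFA-nanobody-fused binder library, induced with 2 μg mL^−1 doxycycline and transfected with a plasmid for a FLAG-tagged target and a Myc-tagged standard. After 48 h, lysates were immunoprecipitated with anti-FLAG and anti-Myc, and circular RNA barcodes were reverse transcribed, amplified and sequenced. Each barcode needed a proportion of at least 10^−7 in both replicates and each binder at least 3 barcodes per replicate, a pseudocount of 10^−6 was added, and the replicates were pooled.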

Binder | median log2 fold change
B1 | 0.281
B2 | 0.163
B3 | 0.268
B4 | 0.297
B5 | 0.283
B6 | -0.132
B7 | 0.194
B8 | 0.304
